Among the data in PubChem BioAssay (Tox21) are outcome and Potency values, retold here.

Unmarked numbers belong to inactive results. Results filed as inconclusive are left out. Calls of active or inactive are those of the source. Unless noted, calls follow the shape of the full dose curve.

A short description of assay [1]: qHTS assay to identify small molecule agonists of the sonic hedgehog signaling (Shh) pathway (AID 1259368).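 Also: NIH/3T3-derived 3T3Gli1-Luc cells carrying a stable Gli1-driven firefly luciferase reporter; series mostly up to about 92 µM; nearly all actives have a fitted effect of over 15% in size.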 In a few lines:
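3T3Gli1-Luc (NIH/3T3 clone, stable Gli1-Luc); 4 hr pre-incubation, then cpd in DMSO 24 hr, 37 C/5% CO2; luciferase reagent 30 min RT; luminescence.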
For orientation: Quantitative high-throughput screening tests each substance at several concentrations.

The nature of assay [2]: qHTS assay to identify small molecule antagonists of the sonic hedgehog signaling (Shh) pathway (AID 1259369). Also: nearly all actives have a fitted effect of over 45% in size. Also: potency is read from the fitted curve at half-maximal effect. In a few lines:
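3T3Gli1-Luc, conditioned-medium-stimulated, 24hr cpd, 37C/5% CO2; Gli1-driven firefly Luc luminescence after 30min RT with luciferase reagent. Cells plated 4hr before cpd.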

Assay [3] in a line: qHTS assay to identify small molecule agonists of the androgen receptor (AR) signaling pathway in the presence of an antagonist - cell viability counter screen (AID 1259379; active = well fitted curve in the direction sought with a large enough effect in the repeat runs; an effect the other way counts as inactive or inconclusive; also: nearly all actives have a fitted effect of over 25% in size; also: potency is read from the fitted curve at half-maximal effect). In a few lines:
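Cells: MDA-kb2 (MMTV-luc, AR and GR elements), 3,000/well, 5 hr settle. Added: nilutamide 3.0uM final, then compounds (15 conc.). Incubation: 16 hr, 37C, no CO2. Read-out: CellTiter-Fluor, 1 hr, fluorescence.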

Assay [4] in a line: qHTS assay to identify small molecule agonists of the estrogen receptor beta (ER-beta) signaling pathway - cell viability counter screen (AID 1259380; active = well fitted curve in the direction sought with a large enough effect in the repeat runs; an effect the other way counts as inactive or inconclusive; also: nearly all actives have a fitted effect of over 30% in size). The essentials: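 HEK293T ER-beta-UAS-bla; 2% CS-FBS; 6 hr pre-plate, 16 hr cpd at 37C/5% CO2; LiveBLAzer read first, then CellTiter-Glo 30 min RT, luminescence.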
A short description of assay [5]: qHTS assay to identify small molecule antagonists of the estrogen receptor beta (ER-beta) signaling pathway - cell viability counter screen (AID 1259382; active = well fitted curve in the direction sought with a large enough effect in the repeat runs; an effect the other way counts as inactive or inconclusive;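 also: HEK293T cells carrying ER-beta-UAS-bla reporter stimulated with estradiol; series mostly up to about 92 µM; nearly all actives have a fitted effect of over 55% in size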). In a few lines:
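Cells: ER-beta-UAS-bla HEK293T, 2,000/well, 2% CS-FBS, 6 hr settle. Cpd + E2 (1nM final), 16 hr, 37C/5% CO2. Bla FRET substrate 2 hr RT, then CellTiter-Glo 30 min RT, luminescence.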

For assay [6], the target named is Estrogen receptor (Homo sapiens) (UniProt P03372). Kind of assay: qHTS assay to identify small molecule agonists of the estrogen receptor alpha (ER-alpha) signaling pathway in the presence of an antagonist (AID 1259383). Also: top concentration of the series differs between compounds; nearly all actives have a fitted effect of over 15% in size. In a few lines: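 VM7Luc4E2, endog. ER-alpha + 4×ERE-luc; charcoal-stripped FBS, phenol red-free, 5 d; 24hr plating; +10.0nM ICI-182,780 (final); cpds 15 conc, 22hr, 37C/5% CO2; ONE-Glo luminescence.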
Sequence of Estrogen receptor (Homo sapiens) (P03372 whole entry, looked up): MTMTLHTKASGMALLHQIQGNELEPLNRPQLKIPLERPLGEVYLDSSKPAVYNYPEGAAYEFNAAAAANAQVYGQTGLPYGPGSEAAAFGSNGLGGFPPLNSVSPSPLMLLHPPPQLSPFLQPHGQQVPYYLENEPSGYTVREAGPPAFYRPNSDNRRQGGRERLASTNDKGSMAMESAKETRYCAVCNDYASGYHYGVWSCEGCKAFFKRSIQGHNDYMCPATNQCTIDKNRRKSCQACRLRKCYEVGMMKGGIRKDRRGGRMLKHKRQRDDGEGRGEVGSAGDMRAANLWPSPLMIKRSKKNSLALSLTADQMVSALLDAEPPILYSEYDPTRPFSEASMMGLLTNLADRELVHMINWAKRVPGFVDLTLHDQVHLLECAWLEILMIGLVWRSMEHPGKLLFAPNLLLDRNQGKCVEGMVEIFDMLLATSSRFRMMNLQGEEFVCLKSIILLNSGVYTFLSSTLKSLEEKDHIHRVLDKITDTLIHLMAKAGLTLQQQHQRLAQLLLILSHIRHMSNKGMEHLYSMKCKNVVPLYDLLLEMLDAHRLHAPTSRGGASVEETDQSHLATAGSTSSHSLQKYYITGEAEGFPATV

A short description of assay [7]: qHTS assay to identify small molecule agonists or antagonists of the thyroid stimulating hormone receptor (TSHR) signaling pathway - wild type cell line counter screen (AID 1259384). In a few lines:
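Wild-type Hek293 cells, 800/well, 18 h at 37C, then compound with Ro20-1724 for 30 min RT. cAMP by HTRF (cAMP-d2/anti-cAMP cryptate), 1 h RT, fluorescence read. 15 concentrations, triplicates.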

Assay [8] has as its target Thyrotropin receptor (Homo sapiens) (UniProt P16473). Put plainly: qHTS assay to identify small molecule antagonists of the thyroid stimulating hormone receptor (TSHR) signaling pathway (AID 1259385). Also: nearly all actives have a fitted effect of over 20% in size. The essentials: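 TSHR-HEK293 cells (800/well) plated 18 h, then compounds with Ro20-1724 and TSH at 1.5 ng/mL final, 30 min at room temperature. cAMP quantified by HTRF (cAMP-d2/anti-cAMP-cryptate, 1 h); 15 concentrations in triplicate.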

Assay [9] can be described thus: qHTS assay to identify small molecule agonists of the estrogen receptor alpha (ER-alpha) signaling pathway in the presence of an antagonist - cell viability counter screen (AID 1259386; active = well fitted curve in the direction sought with a large enough effect in the repeat runs; an effect the other way counts as inactive or inconclusive;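 also: cells exposed to compounds for 22 h at 37 °C before the viability read; nearly all actives have a fitted effect of over 30% in size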; also: potency is read from the fitted curve at half-maximal effect). In a few lines: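 VM7Luc4E2, stripped-serum pre-culture 5 d; 24hr plating; +ICI-182,780 10.0nM final; cpds 15 conc, 22hr, 37C/5% CO2; CellTiter-Fluor added at 21hr, fluorescence 1hr later.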

Assay [10] has as its target Progesterone receptor (Homo sapiens) (UniProt P06401). Put plainly: qHTS assay to identify small molecule agonists of the progesterone receptor (PR) signaling pathway (AID 1346784). Also: nearly all actives have a fitted effect of over 30% in size. The essentials:
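Cells (PR-UAS-bla HEK 293T, GripTite) were plated in assay medium containing 2% charcoal-stripped FBS and incubated 6 hr. Test compounds in DMSO were added for 16 hr at 37C. FRET substrate was then loaded for 2 hr at room temperature before fluorescence reading.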

The target is the same in assay [11]. Kind of assay: qHTS assay to identify small molecule antagonists of the progesterone receptor (PR) signaling pathway (AID 1346795; active = well fitted inhibition curve with a large enough effect in the signal ratio in the repeat runs, not every such curve was filed as active; the % refers to the signal ratio). The essentials: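 Antagonist mode: compounds tested against 1 nM (final) promegestone stimulation in HEK293T cells expressing PR-UAS-bla reporter, 16 hr at 37C, 5% CO2; beta-lactamase activity detected via B/G FRET substrate after 2 hr at room temperature.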

Assay [12] in a line: qHTS assay to identify small molecule antagonists of the progesterone receptor (PR) signaling pathway - cell viability counter screen (AID 1346798; active = well fitted curve in the direction sought with a large enough effect in the repeat runs; an effect the other way counts as inactive or inconclusive; also: nearly all actives have a fitted effect of over 50% in size; also: potency is read from the fitted curve at half-maximal effect). The essentials: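 Counter screen for cytotoxicity: viability of PR-UAS-bla HEK293T cells was measured with CellTiter-Glo luminescence following 16 hr compound exposure in the presence of R5020.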
Assay [13] in a line: qHTS assay to identify small molecule agonists of the progesterone receptor (PR) signaling pathway - cell viability counter screen (AID 1346799). Also: nearly all actives have a fitted effect of over 45% in size. Also: potency is read from the fitted curve at half-maximal effect. The essentials:
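Cells (PR-UAS-bla HEK293T) are plated at 3,000/well in 2% charcoal-stripped FBS medium, rested 6 hr, dosed and incubated 16 hr at 37C. CellTiter-Glo is then added and luminescence measured after 30 min at room temperature.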

Assay [14] is described as follows: qHTS assay to identify small molecule agonists of the TGF-beta/Smad signaling pathway - cell viability counter screen (AID 1346829; active = well fitted curve in the direction sought with a large enough effect in the repeat runs; an effect the other way counts as inactive or inconclusive; also: top concentration of the series differs between compounds; nearly all actives have a fitted effect of over 45% in size). In a few lines:
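Compound-treated SBE-bla HEK 293T cells (5 hr, 37 C) were assessed for viability with CellTiter-Glo in parallel with the reporter read.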

Assay [15] is described as follows: qHTS assay to identify small molecule agonists of the TGF-beta/Smad signaling pathway (AID 1346859; active = well fitted activation curve with a large enough effect in the signal ratio in the repeat runs, not every such curve was filed as active; the % refers to the signal ratio; also: series mostly up to about 77 µM). The essentials: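 Reporter line: HEK 293T with stably integrated SBE-controlled beta-lactamase. Compound exposure lasts 5 hr at 37 C and 5% CO2; substrate loading follows for 2 hr at room temperature, with emission read at 460 and 530 nm.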
Assay [16] is described as follows: qHTS assay to identify small molecule antagonists of the TGF-beta/Smad signaling pathway - cell viability counter screen (AID 1346824; active = well fitted curve in the direction sought with a large enough effect in the repeat runs; an effect the other way counts as inactive or inconclusive; also: nearly all actives have a fitted effect of over 50% in size). The essentials: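 SBE-bla HEK 293T cells, incubated overnight, then compound plus 0.25 ng/mL TGF-beta1 (stock added) for 5 hr at 37 C. Viability was read in the same wells by CellTiter-Glo luminescence after 30 min at room temperature.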

Assay [17] deals with Thyrotropin-releasing hormone receptor (Homo sapiens) (UniProt P34981). Put plainly: qHTS assay to identify small molecule antagonists of the thyrotropin-releasing hormone receptor (TRHR) signaling pathway (AID 1346877; active = well fitted inhibition curve with a large enough effect in the repeat runs, not every such curve was filed as active; also: series mostly up to about 51 µM). The essentials: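 Intracellular calcium fluorescence, read kinetically every second over 3 min, reports TRH-evoked signalling in HEK293 cells carrying TRHR. Test compounds were added 5 min ahead of a 1 nM TRH challenge.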
Sequence of Thyrotropin-releasing hormone receptor (Homo sapiens) (P34981 whole entry, looked up): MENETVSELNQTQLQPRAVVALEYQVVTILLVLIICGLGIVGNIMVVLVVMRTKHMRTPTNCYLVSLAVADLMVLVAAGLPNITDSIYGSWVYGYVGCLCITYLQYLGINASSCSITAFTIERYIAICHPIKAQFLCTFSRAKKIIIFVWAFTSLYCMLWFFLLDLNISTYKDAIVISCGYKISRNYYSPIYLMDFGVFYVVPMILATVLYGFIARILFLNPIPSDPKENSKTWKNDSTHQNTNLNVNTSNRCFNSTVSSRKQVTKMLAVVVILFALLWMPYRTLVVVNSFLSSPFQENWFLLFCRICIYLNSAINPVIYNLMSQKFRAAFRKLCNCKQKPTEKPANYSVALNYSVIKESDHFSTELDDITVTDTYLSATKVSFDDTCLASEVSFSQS

Assay [18] addresses Androgen receptor (Homo sapiens) (UniProt P10275). Put plainly: qHTS assay to identify small molecule agonists of the androgen receptor (AR) signaling pathway in the presence of an antagonist (AID 1259381). Also: nearly all actives have a fitted effect of over 15% in size. In a few lines:
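MDA-kb2 cells, 3,000/well, rested 5hr at 37C/0% CO2 → nilutamide 3.0uM final or buffer → compounds, 15 conc. → 16hr at 37C → ONE-Glo, 30min RT → luminescence.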

Sequence of Progesterone receptor (Homo sapiens) (P06401 whole entry, looked up): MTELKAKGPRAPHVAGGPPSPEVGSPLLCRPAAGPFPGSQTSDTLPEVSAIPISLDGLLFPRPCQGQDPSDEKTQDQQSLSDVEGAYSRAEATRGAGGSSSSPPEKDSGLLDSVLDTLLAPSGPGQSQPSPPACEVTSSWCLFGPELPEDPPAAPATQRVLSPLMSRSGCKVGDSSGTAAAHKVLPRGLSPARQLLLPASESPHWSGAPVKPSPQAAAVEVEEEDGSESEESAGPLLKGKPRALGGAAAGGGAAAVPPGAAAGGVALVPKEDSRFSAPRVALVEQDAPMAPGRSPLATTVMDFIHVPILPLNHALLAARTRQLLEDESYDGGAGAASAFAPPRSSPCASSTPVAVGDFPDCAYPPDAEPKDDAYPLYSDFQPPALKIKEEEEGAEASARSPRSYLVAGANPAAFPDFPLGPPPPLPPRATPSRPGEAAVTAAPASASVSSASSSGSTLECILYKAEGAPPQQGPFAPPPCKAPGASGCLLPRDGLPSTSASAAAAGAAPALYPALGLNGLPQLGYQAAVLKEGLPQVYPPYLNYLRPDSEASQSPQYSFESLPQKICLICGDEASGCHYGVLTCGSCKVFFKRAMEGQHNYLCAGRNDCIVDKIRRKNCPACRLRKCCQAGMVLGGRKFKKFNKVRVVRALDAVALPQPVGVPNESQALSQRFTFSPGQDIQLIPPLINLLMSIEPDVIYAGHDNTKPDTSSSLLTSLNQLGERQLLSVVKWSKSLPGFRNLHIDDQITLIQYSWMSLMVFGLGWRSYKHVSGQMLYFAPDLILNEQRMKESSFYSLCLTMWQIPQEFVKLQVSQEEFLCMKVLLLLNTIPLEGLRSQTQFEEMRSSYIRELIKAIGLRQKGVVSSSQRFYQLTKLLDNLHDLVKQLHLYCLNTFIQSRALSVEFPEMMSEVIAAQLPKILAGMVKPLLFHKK
Sequence of Thyrotropin receptor (Homo sapiens) (P16473 whole entry, looked up): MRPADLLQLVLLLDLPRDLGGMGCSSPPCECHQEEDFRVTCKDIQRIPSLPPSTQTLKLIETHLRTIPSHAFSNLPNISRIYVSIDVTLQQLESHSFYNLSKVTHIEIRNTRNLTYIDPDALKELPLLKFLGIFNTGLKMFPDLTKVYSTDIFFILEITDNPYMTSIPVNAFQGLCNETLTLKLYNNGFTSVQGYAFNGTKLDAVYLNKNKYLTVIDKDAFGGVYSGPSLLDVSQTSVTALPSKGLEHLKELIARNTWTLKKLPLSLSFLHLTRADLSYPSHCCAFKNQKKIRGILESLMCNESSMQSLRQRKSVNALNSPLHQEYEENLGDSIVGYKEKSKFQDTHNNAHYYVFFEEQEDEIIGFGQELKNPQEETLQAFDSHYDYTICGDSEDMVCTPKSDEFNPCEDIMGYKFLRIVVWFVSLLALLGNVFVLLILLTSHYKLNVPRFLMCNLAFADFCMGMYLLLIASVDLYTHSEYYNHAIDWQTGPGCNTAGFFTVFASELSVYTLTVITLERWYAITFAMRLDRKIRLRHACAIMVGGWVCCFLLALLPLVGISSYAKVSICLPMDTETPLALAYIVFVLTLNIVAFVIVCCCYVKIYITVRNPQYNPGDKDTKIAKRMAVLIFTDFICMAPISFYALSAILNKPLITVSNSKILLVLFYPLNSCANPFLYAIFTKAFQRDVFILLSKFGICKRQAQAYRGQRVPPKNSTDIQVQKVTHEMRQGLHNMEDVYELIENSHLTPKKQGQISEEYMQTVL
Sequence of Androgen receptor (Homo sapiens) (P10275 whole entry, looked up): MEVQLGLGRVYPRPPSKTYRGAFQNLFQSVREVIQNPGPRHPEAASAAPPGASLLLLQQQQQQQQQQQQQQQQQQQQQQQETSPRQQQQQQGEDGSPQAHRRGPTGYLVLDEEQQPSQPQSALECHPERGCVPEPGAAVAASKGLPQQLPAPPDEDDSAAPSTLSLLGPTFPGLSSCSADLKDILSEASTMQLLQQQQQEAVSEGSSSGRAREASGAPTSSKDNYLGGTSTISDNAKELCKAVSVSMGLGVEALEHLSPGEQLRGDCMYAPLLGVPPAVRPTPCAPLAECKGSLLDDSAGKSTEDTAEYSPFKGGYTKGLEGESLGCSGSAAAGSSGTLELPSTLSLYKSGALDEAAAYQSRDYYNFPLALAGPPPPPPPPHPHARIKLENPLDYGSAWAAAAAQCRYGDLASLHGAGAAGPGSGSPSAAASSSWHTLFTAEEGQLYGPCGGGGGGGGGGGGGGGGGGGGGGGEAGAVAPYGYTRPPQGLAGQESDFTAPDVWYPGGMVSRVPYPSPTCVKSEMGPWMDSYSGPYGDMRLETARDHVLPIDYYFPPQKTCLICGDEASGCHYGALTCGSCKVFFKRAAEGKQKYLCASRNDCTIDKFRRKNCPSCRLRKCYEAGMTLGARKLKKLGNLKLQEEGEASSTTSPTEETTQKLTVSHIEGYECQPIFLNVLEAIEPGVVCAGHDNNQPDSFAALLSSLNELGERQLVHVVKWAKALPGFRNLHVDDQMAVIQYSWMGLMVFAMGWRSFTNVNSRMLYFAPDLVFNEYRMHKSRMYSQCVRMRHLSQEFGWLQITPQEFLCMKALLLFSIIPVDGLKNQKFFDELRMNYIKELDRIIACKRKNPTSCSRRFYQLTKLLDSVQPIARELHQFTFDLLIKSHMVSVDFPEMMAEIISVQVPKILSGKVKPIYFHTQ

Turning to `CN(CCOc1ccc(NS(C)(=O)=O)cc1)CCc1ccc(NS(C)(=O)=O)cc1`, the outcome in [1], in [5], in assay [6], in assay [7], in assay [8] and in assay [14] was inactive. The result in assay [15] was inactive. Besides, the Potency entry in [2], in [3], in assay [4], in assay [9], in assay [10] and in [11] was “inactive” each time. Further, the Potency result in assay [12] and in assay [13] was “inactive” each time.
For `OC[C@H](Cc1cccc(O)c1)[C@H](CO)Cc1cccc(O)c1`, the result in [1], in [16], in assay [14] and in [17] was inactive. Further, the Potency in assay [2] is 62.6 µM (active). For the same compound, the Potency entry in assay [3], in [9], in assay [10], in [11], in [12] and in [13] was “inactive” throughout.
As to `CCOc1cc(NC(C)=O)ccc1C(=O)OC`, the call in assay [1], in assay [5], in assay [6], in [7], in [8] and in assay [16] was inactive. Moreover, the result in assay [14], in assay [15] and in assay [17] was inactive. Moreover, the Potency result in [2], in assay [3], in [4], in [9], in [10] and in [11] was “inactive” each time. The Potency result in assay [12] and in [13] was “inactive” throughout.
As to `Nc1ccc([N+](=O)[O-])c(N)c1`, the compound was called inactive in assay [1], in assay [5], in assay [6], in assay [7], in assay [8] and in assay [16]. In addition, the call in assay [14], in assay [15] and in assay [17] was inactive. Besides, the Potency entry in assay [2], in assay [4], in assay [10], in assay [12] and in assay [13] was “inactive” in each case. The Potency in [3] and in assay [9] was 29.9 µM (active) each time.
Regarding `Cc1ccccc1N=O`, the compound was classed as inactive in [1], in [5], in [7], in assay [16], in assay [14] and in assay [17]. Further, the Potency entry in assay [2], in assay [3], in [4], in assay [10], in [11] and in assay [12] was “inactive” each time. Besides, in assay [13], the Potency result is “inactive”.
For the compound `CC1(CO)CN(c2ccccc2)NC1=O` (centres undefined), the call in assay [1], in [7], in [14], in assay [15] and in assay [17] was inactive. Moreover, the Potency result in assay [2], in [3], in assay [18], in assay [9], in assay [10] and in assay [11] was “inactive” in each case. The Potency entry in assay [12] and in assay [13] was “inactive” each time.
With `CCCCOCCOC(=O)COc1nc(Cl)c(Cl)cc1Cl`, the outcome in assay [1], in [6], in assay [7], in assay [8], in assay [16] and in assay [14] was inactive. For the same compound, the compound was called inactive in [15] and in [17]. The Potency result in [2], in assay [3], in assay [4], in assay [10], in assay [11] and in assay [12] was “inactive” throughout. Further, the Potency entry in [13] is “inactive”.
For the compound `C=C(C)C(=O)OCc1ccccc1`, the compound was called inactive in [1], in assay [5], in assay [6], in [16], in assay [14] and in assay [15]. For the same compound, the Potency result in [2], in [3], in assay [4], in assay [9], in assay [10] and in [11] was “inactive” throughout. Further, the Potency in assay [12] was 30.6 µM (active); in assay [13], 48.6 µM (active).
